Results on 12 molecules are retold here after PubChem BioAssay (NCI).

Compounds without any hit were thinned out: in the full panel of roughly 83,000, 20% have a hit.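 Testing used 96-well plates and a 48-hour single-concentration exposure. Example: -40 means 40% of the starting cells died.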 Values without a mark were called inactive. Calls of active or inactive are those of the source. Rule for the calls: active = growth percent below 10; inactive = the rest.

The experiment concerns A549/ATCC NSCLC. Description: NCI-60 one-dose screen, 48 h (100 = growth as untreated, 0 = no growth, -100 = all killed). To be noted: 10 µM unless noted.
As for `COc1cc(-c2nc(C(=O)NCC(=O)NO)nn2-c2ccc(Cl)cc2)cc(OC)c1OC`, the growth was 90.1%.

For the molecule `C=C1C(=O)O[C@H]2[C@H]1CC/C(C=Nc1ccc(C(F)(F)F)cc1N)=C\CC[C@@]1(C)O[C@@H]21`, the growth was 59.7%.

As to `CSc1nc(NCCO)c(C#N)c(-c2cccc([N+](=O)[O-])c2)n1`, the growth is 105%.

Consider `Cn1c(=O)[nH]c(=O)c2nc(CCC(=O)NCCC(=O)O)c(=O)[nH]c21`, for which the growth is 103%.

For `C=CC(=O)Nc1cccc(-c2nc(SC)nc(Nc3ccccc3OC)c2C#N)c1`, the growth was -6.83% (active).

As to `CC1=C[C@H]2c3c(c(O)c(O)c4oc5c(C)cccc5c(=O)c34)[C@H](c3cc(O)c(O)c4oc5c(C)cccc5c(=O)c34)[C@H]2C(C)(C)C1`, the growth is 11.9%.

As to `COc1ccc(/C=C(\C#N)C(=O)Nc2cccc(Nc3nc(SC)nc(-c4cccc([N+](=O)[O-])c4)c3C#N)c2)cc1OC`, the growth is 103%.

Consider `CCN(CC)c1ccc(/C=N\NC(=O)/C=C/C=C/c2ccc3c(c2)OCO3)c(O)c1`, for which the growth was 53.3%.

Regarding `CC(C)(C)c1cc(/C=N\NC(=O)/C=C/C=C/c2ccc3c(c2)OCO3)c(O)c(C(C)(C)C)c1`, the growth was 87.5%.

For the molecule `CN(C)CCCNc1c2ccccc2nc2ccccc12`, the growth is 96.2%.

`CN1CCN(c2nc(NCCCCNc3ccnc4cc(Cl)ccc34)c3ccccc3n2)CC1`: the growth was 49.3%.

`COc1cc2c(cc1-c1c(C)noc1C)ncc1nc(C3CCOCC3)n([C@@H](C)COC(F)F)c12`: the growth was 42.4%.
